Screens as filed in PubChem.
AF4-AF9 inh = inhibitors of AF4 peptide binding to AF9, primary screen, biochemical, AlphaScreen, biotin-AF4 peptide, FLAG-AF9, single point. Protein AF-9 (Homo sapiens), P42568. inhibition, % at 10 µM. hit rate 0.47% among 350,000. AID 651704, 2012;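 active = every replicate reaching a set inhibition limit, whatever the replicate mean, cut at about 25% in these data; inconclusive = mean inhibition reaches that limit but some replicates miss it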
DENV2 CPE = inhibitors of DENV2 cytopathic effect, primary screen, cell-based, plate reader, single concentration; DENV2-infected cells, cytopathic effect rescue; CPE inhibition, % at 9.99 µM; hit rate 1.7% among 350,000; AID 651640, 2012; in the data active = CPE inhibition above about 20%, passing the limit was not always enough; inconclusive = no clear call, values can overlap the other calls; tested in BHK-21 cells
PDI turbidity = inhibitors of human PDI, primary screen, biochemical, turbidity, single point, plate reader; Protein disulfide-isomerase (Homo sapiens), P07237; PDI insulin aggregation turbidity, A650, 90 min; inhibition, % at 10 µM; hit rate 0.052% among 350,000; AID 588391, 2011;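 active = mean inhibition across replicates of 30% or more, whatever share of single replicates reach that level; inconclusive = mean inhibition below 30% while every single replicate reaches 30%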
ERp5 inh = inhibitors of ERp5-driven insulin aggregation, primary screen, biochemical, turbidity, absorbance 650 nm, single point; inhibition, % at 9.99 µM; 90 min; hit rate 0.05% among 350,000; Protein disulfide-isomerase A6 (Homo sapiens), Q15084; AID 651711, 2012;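 active = mean replicate inhibition above about 25%, with every replicate also reaching it, limit read from the data, passing the limit was not always enough; inconclusive = only one of those two criteria met; inactive = neither criterion met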
Target sequence (Q15084 whole entry, looked up): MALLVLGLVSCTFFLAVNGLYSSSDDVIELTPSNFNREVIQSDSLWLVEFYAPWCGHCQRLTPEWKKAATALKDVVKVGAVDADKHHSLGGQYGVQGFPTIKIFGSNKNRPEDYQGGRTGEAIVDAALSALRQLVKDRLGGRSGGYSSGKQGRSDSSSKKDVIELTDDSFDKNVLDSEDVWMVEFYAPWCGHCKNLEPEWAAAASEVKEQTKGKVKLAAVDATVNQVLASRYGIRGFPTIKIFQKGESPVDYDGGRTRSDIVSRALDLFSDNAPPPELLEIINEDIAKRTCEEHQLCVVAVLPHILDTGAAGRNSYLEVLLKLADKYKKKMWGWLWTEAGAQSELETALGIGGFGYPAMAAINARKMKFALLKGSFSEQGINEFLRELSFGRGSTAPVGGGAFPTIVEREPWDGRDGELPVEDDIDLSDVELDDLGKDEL
ERAP1 HTS inh = human ERAP1 aminopeptidase inhibitors, primary screen, biochemical, single point, plate reader. Endoplasmic reticulum aminopeptidase 1 (Homo sapiens), Q9NZ08. AID 652197, 2013. recombinant ERAP1, Leu-AMC fluorescence, 60 min. inhibition, % at 10.7 µM. hit rate 0.15% among 340,000;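 active = mean replicate inhibition of at least 30%, or all replicates individually reaching that 30% level; inactive = mean below 30% and not every replicate reaching it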
Each line names hits and unclear results; the compound was inactive in the other large screens; ! = repeats disagree. Only some compounds are listed: those with a hit (about 1.8% of all), similar ones and a draw of the others.

C[C@H](CO)N1C[C@H](C)[C@@H](CN(C)C(=O)Nc2ccc3c(c2)OCO3)Oc2ccc(NC(=O)Cc3ccccc3)cc2CC1=O	none (no result: PDI turbidity)
Cc1ccc(S(=O)(=O)N(C)C[C@@H]2Oc3ccc(NC(=O)Cc4ccccc4)cc3C(=O)N([C@H](C)CO)C[C@@H]2C)cc1	none (no result: PDI turbidity)
C=C1CC(c2ccc(-c3ccccc3)cc2)OC1=O (configuration not stated)	none (no result: PDI turbidity)
CCN(CC)CCCC(C)Nc1nccc2c(Cl)cccc12 (configuration not stated)	DENV2 CPE 48.7
Cc1ccc2nc(-c3ccc(C#N)cc3)c(Cc3ccccc3C(F)(F)F)n2c1	DENV2 CPE 63 (no result: PDI turbidity)
Cn1nc(C(=O)NNC(=O)c2cccc(Cl)c2)c2ccccc2c1=O	DENV2 CPE 66.9
O=C(Cc1ccccn1)N[C@H]1CC[C@H](CC(=O)N2CCCCC2)O[C@H]1CO	none (no result: PDI turbidity)
COc1ccccc1C=NNC(=O)c1ccccc1OCCOc1ccccc1	DENV2 CPE 75
COc1ccc(CN(C)C[C@H]2OCCCC[C@@H](C)Oc3ccc(NS(=O)(=O)c4ccc(F)cc4)cc3C(=O)N([C@H](C)CO)C[C@@H]2C)cc1	none (no result: PDI turbidity)
C/C=C/c1ccc2c(c1)[C@H]1[C@H](CCN1S(=O)(=O)c1ccccc1F)[C@H](CO)N2	DENV2 CPE 25.5 (no result: AF4-AF9 inh, PDI turbidity, ERp5 inh, ERAP1 HTS inh)
COC(=O)CCCC1=CC2=CC(=O)C(C)(OC(=O)c3cccs3)C(=O)C2=CN1CCc1ccccn1 (configuration not stated)	DENV2 CPE 24
COc1ccccc1N1CCN(Cc2cc3c(cc2Br)OCCO3)CC1	none
CO[C@@H](C(=O)N(C)C[C@@H]1OCc2ccccc2-c2c(n(C)c3ccccc23)C(=O)N([C@H](C)CO)C[C@@H]1C)c1ccccc1	none (no result: PDI turbidity)
CCN1CCSc2ccc(C(=O)NCc3ccccc3Br)cc21	none (no result: PDI turbidity)
Oc1ccccc1-c1nc(/C=C/c2ccccc2)nn1-c1ccccc1	none
CC(C)c1cn(CC[C@H]2CC[C@H](NS(=O)(=O)Cc3ccccc3)[C@@H](CO)O2)nn1	none (no result: PDI turbidity)
COc1ccc(CN(C)C[C@H]2OCCCC[C@H](C)Oc3ccc(NS(=O)(=O)c4cn(C)cn4)cc3C(=O)N([C@@H](C)CO)C[C@H]2C)cc1	none (no result: PDI turbidity)
OC[C@@H]1[C@H](c2ccc(-c3ccc(F)cc3)cc2)[C@@H]2CN(Cc3ccncc3)CCCCN12	DENV2 CPE 38 (no result: PDI turbidity)
C[C@H](CO)N1C[C@H](C)[C@H](CN(C)S(=O)(=O)c2ccc(F)cc2)Oc2ccc(NC(=O)CCC(F)(F)F)cc2C1=O	none (no result: PDI turbidity)
CCCC(=O)N1CCN(c2nc3c(OC)ccc(Cl)c3s2)CC1	none
O=C(CN1CCOCC1)NCC[C@H]1CC[C@H](NC(=O)Nc2ccc(C(F)(F)F)cc2)[C@H](CO)O1	none (no result: PDI turbidity)
COc1ccc(NC(=O)N(C)C[C@@H]2Oc3ccc(NS(=O)(=O)c4cn(C)cn4)cc3CC(=O)N([C@@H](C)CO)C[C@H]2C)cc1	DENV2 CPE inconclusive (no result: PDI turbidity)
COCC(=O)N1CCCCN2[C@H](CO)[C@H](c3ccc(-c4ccc(C)cc4)cc3)[C@@H]2C1	DENV2 CPE inconclusive (no result: PDI turbidity)
COc1cccc(NC(=O)CN(C)C(=O)c2cccc(NS(=O)(=O)c3ccccc3)c2)c1	none
Cc1ccccc1S(=O)(=O)N1CC(=O)N2[C@H](CO)[C@@H](c3ccc(C#CCN(C)C)cc3)[C@@H]2C1	DENV2 CPE 34 (no result: PDI turbidity)
COc1ccc(C(=O)NNC(=O)Cc2ccc([N+](=O)[O-])cc2)cc1	none (no result: AF4-AF9 inh, DENV2 CPE, ERp5 inh, ERAP1 HTS inh)
COc1ccc(C2CC(c3ccc(C)o3)=NN2C(C)=O)cc1 (configuration not stated)	DENV2 CPE 34
CNC[C@@H]1Oc2c(NC(=O)Nc3ccc(F)cc3)cccc2C(=O)N([C@H](C)CO)C[C@H]1C	none (no result: PDI turbidity)
COc1ccc(NS(=O)(=O)c2cccs2)cn1	DENV2 CPE 24
O=C(NC1CC1)c1cc(Cl)nc2ccccc12	none
O=C(Cc1cccc(NC(=O)C2CCN(C(=O)C3CCCC3)CC2)c1)Nc1cccc(C(=O)N2CCCC2)c1	none (no result: ERAP1 HTS inh)
CCCCNC(=O)c1nn2c(C(F)(F)F)cc(-c3ccccc3)nc2c1Br	DENV2 CPE 38
O=C(NCC[C@@H]1CC[C@H](NS(=O)(=O)c2cccc(F)c2)[C@@H](CO)O1)c1cnccn1	none (no result: PDI turbidity)
COCc1cccc(-c2csc(C(N)c3ccc(F)c(F)c3)n2)c1 (configuration not stated)	DENV2 CPE 21
Cc1ccc2c(c1)c1c(n2CC(O)Cn2ccnc2C)C(=O)CCC1 (configuration not stated)	none (no result: AF4-AF9 inh, DENV2 CPE, ERp5 inh, ERAP1 HTS inh)
CC(=O)N1N=C(c2ccc(C)o2)CC1c1ccc(Br)cc1 (configuration not stated)	none (no result: AF4-AF9 inh, DENV2 CPE, ERp5 inh, ERAP1 HTS inh)
CCOC(=O)C1=C(c2ccccc2)N=c2s/c(=C\c3cccc(O)c3)c(=O)n2C1c1cccs1 (configuration not stated)	PDI turbidity 61 (no result: AF4-AF9 inh, DENV2 CPE, ERp5 inh, ERAP1 HTS inh)
Cc1ccccc1S(=O)(=O)N1CC[C@H]2[C@@H](CO)N(C)c3ccc(Br)cc3[C@H]21	DENV2 CPE 143 (no result: AF4-AF9 inh, PDI turbidity, ERp5 inh, ERAP1 HTS inh)
CCCC#Cc1cnc2c(c1)C(=O)N([C@@H](C)CO)C[C@H](C)[C@@H](CN(C)S(=O)(=O)c1cn(C)cn1)O2	none (no result: PDI turbidity)
C[C@@H]1CN([C@H](C)CO)C(=O)c2cccc(NS(=O)(=O)c3cn(C)cn3)c2O[C@H]1CN(C)S(=O)(=O)c1cccs1	none (no result: PDI turbidity)
O=S(=O)(c1ccc(F)cc1)N1CC[C@@H]2[C@@H](CO)Nc3ccc(-c4ccc(F)cc4)cc3[C@@H]21	DENV2 CPE 51.1 (no result: AF4-AF9 inh, PDI turbidity, ERp5 inh, ERAP1 HTS inh)
C[C@H](CO)N1C[C@H](C)[C@H](CN(C)S(=O)(=O)c2ccc(Cl)cc2)Oc2c(NC(=O)Nc3ccc(C(F)(F)F)cc3)cccc2C1=O	none (no result: PDI turbidity)
C[C@H](CO)N1C[C@H](C)[C@@H](CN(C)S(=O)(=O)c2cn(C)cn2)Oc2c(NS(=O)(=O)c3ccccc3)cccc2C1=O	DENV2 CPE 23!
C[C@@H]1CN([C@@H](C)CO)C(=O)c2cc(C#Cc3ccccc3F)cnc2O[C@H]1CN(C)S(=O)(=O)c1ccccc1F	DENV2 CPE 34.6 (no result: PDI turbidity)
C[C@H](CO)N1C[C@H](C)[C@@H](CN(C)C(=O)Nc2ccc3c(c2)OCO3)Oc2ccc(NC(=O)C3CC3)cc2CC1=O	DENV2 CPE 54 (no result: PDI turbidity)
C[C@@H]1CN([C@H](C)CO)S(=O)(=O)c2ccc(C#CC3CC3)cc2O[C@H]1CN(C)C(=O)c1cccnc1	none (no result: PDI turbidity)
COc1ccc(OC)c(S(=O)(=O)N/N=C\c2c[nH]c3ccccc23)c1	DENV2 CPE 37
COCC(=O)N1CCCCN2[C@@H](CO)[C@@H](c3ccc(-c4ccccc4)cc3)[C@@H]2C1	none (no result: PDI turbidity)
CN1/C(=C/C=C/c2n(C)c3cc([N+](=O)[O-])c([N+](=O)[O-])cc3[n+]2C)C(C)(C)c2ccccc21	AF4-AF9 inh 55
COCC(=O)N1CCCCN2[C@@H](CO)[C@@H](c3ccc(-c4ccc(F)cc4)cc3)[C@@H]2C1	DENV2 CPE 28 (no result: PDI turbidity)
Nc1ncnc2[nH]c(=S)[nH]c12	none
COc1ccc(S(=O)(=O)N(C)C[C@@H]2Oc3ccc(NC(=O)Nc4ccc5c(c4)OCO5)cc3CC(=O)N([C@@H](C)CO)C[C@H]2C)cc1	DENV2 CPE 31.0 (no result: PDI turbidity)
